Assay results reported in the supplement of paper PMC10981050.
Values joined by “and” are separate entries in the source; they are usually repeats but may differ in a detail not shown here. Equal entries are not always repeated. Structures can show the parent of a compound that is named as a salt.

Experiments:
Experiment in all cases: cell viability relative to vehicle control; higher = less cytotoxic
Settings in all cases: 10 µM
K562 = system: K562
Summary of the method: (§1)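 Four leukaemia lines, as CRISPR-edited mutant clones and isogenic wild-type clones, were tested against Selleck bioactive, kinase and epigenetic probe libraries after removal of identity-inconsistent compounds. Cells were exposed to a single 10 µM dose for 48 h, and CellTiter-Glo luminescence was then read. Viability was calculated relative to the on-plate vehicle control.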

MARIMO = system: MARIMO
Summary of the method: as §1

MOLM14 = system: MOLM14
Summary of the method: as §1

OCI-AML2 = system: OCI-AML2
Summary of the method: as §1

| SMILES | cell viability (K562; SRSF2 genotype: SRSF2 P95H/wt) | cell viability (K562; SRSF2 genotype: SRSF2 wt/wt) [%] | cell viability (MARIMO; SRSF2 genotype: SRSF2 P95H/wt) [%] | cell viability (MARIMO; SRSF2 genotype: SRSF2 wt/wt) [%] | cell viability (MOLM14; SRSF2 genotype: SRSF2 P95H/wt) [%] | cell viability (MOLM14; SRSF2 genotype: SRSF2 wt/wt) [%] | cell viability (OCI-AML2; SRSF2 genotype: P95H/wt) [%] | cell viability (OCI-AML2; SRSF2 genotype: wt/wt) [%] |
| --- | --- | --- | --- | --- | --- | --- | --- | --- |
| ClCCN(Cc1ccccc1)Cc1ccccc1 [Dibenamine Hydrochloride] | 103% and 95.7% | 91.5 | 94.9 | 104 | 94.8 | 103 | 83.5 | 89.3 |
| C=C1[C@H]2C[C@@]3([C@@H]1O)[C@@H](CC2=O)[C@]12[C@@H]4C[C@H]3[C@H]1N(CC)C[C@]4(C)CC[C@@H]2O [Songorine] | 96.8% and 99.6% | 101 | 98 | 98.8 | 102 | 98.4 | 103 | 103 |
| CC[C@]12C=CCN3CC[C@]4(C(=C(C(=O)OC)C1)Nc1ccccc14)[C@@H]32 [Tabersonine hydrochloride] | 18.2% and 28.9% | 32.3 | 13 | 13.8 | 3.62 | 1.08 | 8.35 | 13.7 |
| C[N+]1(C)[C@@H]2C[C@@H](OC(=O)[C@H](CO)c3ccccc3)C[C@H]1[C@@H]1O[C@@H]12 [Methscopolamine (Pamine)] | 97.7% and 84.7% | 82.5 | 79.5 | 87.8 | 82.4 | 84.1 | 83.2 | 84.8 |
| C=C[C@H]1CN2CC[C@]3(C(=O)Nc4ccccc43)[C@@H]2C[C@@H]1/C(=C\OC)C(=O)OC [Corynoxeine] | 92.3% and 98.1% | 97.7 | 84.5 | 81.1 | 93.8 | 93.1 | 96 | 95.4 |
| CC1=C2C(=O)[C@H]3[C@@H](CC=C4C[C@@H](O)CC[C@@]43C)[C@@H]2CC[C@]12O[C@@H]1C[C@H](C)CN[C@H]1[C@H]2C [Jervine] | 91.9% and 81.4% | 85.2 | 89.1 | 98.5 | 91.4 | 101 | 92.7 | 92.4 |
| O=c1ccc2cc3ccoc3c(O)c2o1 [Xanthotoxol] | 91.6% and 88.5% | 87.1 | 84.3 | 95.3 | 92.8 | 92.2 | 96.5 | 93.3 |
| C/C=C(\C)C(=O)N[C@@H](c1ccccc1)[C@@H](O)C(=O)O[C@H]1C[C@@]2(O)[C@@H](OC(=O)c3ccccc3)[C@@H]3[C@]4(OC(C)=O)CO[C@@H]4C[C@H](O)[C@@]3(C)C(=O)[C@H](OC(C)=O)C(=C1C)C2(C)C [Cephalomannine] | 22.2% and 39.2% | 31 | 7.43 | 5.47 | 9.27 | 2.7 | 7.08 | 10.9 |
| C[N+]1(C)CCCC(OC(=O)C(O)(c2ccccc2)c2ccccc2)C1 (stereo not given) [mepenzolate bromide] | 106% and 102% | 98.9 | 103 | 112 | 104 | 104 | 101 | 105 |
| CC[N+](C)(CC)CCOC(=O)C(O)(c1ccccc1)c1ccccc1 [Methylbenactyzine Bromide] | 95.9% and 96.8% | 100 | 97.7 | 104 | 96.1 | 102 | 97.7 | 91 |
| CCC1CN2CCC3(C(=O)Nc4ccccc43)C2CC1C(=COC)C(=O)OC (stereo not given) [Isorhychophylline] | 95.3% and 96.3% | 95.5 | 83.5 | 72 | 92.5 | 89.1 | 97.3 | 89.8 |
| CC1C(=O)OC2C(O)C34C5OC(=O)C3(OC3OC(=O)C(O)C34C(C(C)(C)C)C5O)C12O (stereo not given) [Ginkgolide C] | 98.9% and 97.9% | 94.4 | 93.5 | 97.6 | 103 | 103 | 102 | 105 |
| CN(C)[C@@H]1C(=O)C(C(N)=O)=C(O)[C@@]2(O)C(=O)C3=C(O)c4c(O)ccc(Cl)c4[C@@](C)(O)[C@H]3C[C@@H]12 [Chlortetracycline HCl] | 106% and 108% | 107 | 105 | 108 | 105 | 105 | 102 | 103 |
| O=C1C2CCN(CC2)C1(CO)CO | 74.5% and 85.5% | 73.3 | 83.6 | 73.8 | 34.1 | 41.8 | 56.2 | 47 |
| O=c1ccc2ccc3occc3c2o1 [Isopsoralen] | 105% and 98.7% | 105 | 100 | 101 | 108 | 110 | 103 | 97 |
| CC(=O)O[C@@H]1[C@H]2[C@@H](OC(=O)Cc3ccccc3)[C@@H](C)C[C@]2(OC(C)=O)C(=O)/C(C)=C/[C@@H]2[C@H](CC[C@]13CO3)C2(C)C [Euphorbia factor L1] | 105% and 96.6% | 100 | 89.8 | 102 | 102 | 104 | 95.9 | 105 |
| COc1cc(C)[nH]c(=O)c1CNC(=O)c1c(C)n([C@H](C)C2CCN(CC(F)(F)F)CC2)c2ccccc12 | 103% and 99% | 110 | 103 | 110 | 97.2 | 95.3 | 103 | 109 |
| COc1cc(OC)c(OC)cc1C=O [Asaraldehyde (Asaronaldehyde)] | 110% and 107% | 106 | 100 | 114 | 110 | 105 | 102 | 105 |
| Cc1sc2c(c1C)C(c1ccc(Cl)cc1)=NC(CC(N)=O)c1nnc(C)n1-2 (stereo not given) | 65.2% and 63.5% | 69.8 | 30 | 36.7 | 20.1 | 20.3 | 15.3 | 29.4 |
| C[C@H]1CC(=O)C[C@@H]2CC[C@H]3[C@@H]4CC[C@H](O)[C@@]4(C)CC[C@@H]3[C@]21C [Mesterolone] | 84.1% and 79.7% | 83 | 71.6 | 82.2 | 79.9 | 84.7 | 75.6 | 80.7 |
